Experiment [1] concerns the target Cellular tumor antigen p53 (Homo sapiens) (UniProt P04637). Description: Primary qHTS for small molecule compounds that upregulate eGFP-tagged delta133p53alpha (in N-terminal) cells. (AID 2060322). Further: nearly all actives have a fitted effect of over 75% in size. Further: potency means the concentration at half of the fitted maximal effect.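 On activation: cells pre-induced with doxycycline then dosed without doxycycline; series mostly up to about 56 µM; 0% = DMSO vehicle and 100% = reference activator.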 The following applies: NCI-H358 eGFP-delta133p53alpha fluorescence, 24 h; activation: stronger effect = higher value. The method in brief:
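NCI-H358 cells pre-induced 24 h with 10 ng/ml doxycycline for eGFP-delta133p53alpha, plated dox-free and exposed 24 h at 37C to titrated compounds. Fixed, Hoechst-stained; gated GFP peak intensity by laser scanning cytometry, normalized to DMSO (0%) and 57.5 uM 5-azacytidine (100%).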
On the technique in general: qHTS replaces the single test concentration by a dilution series.

For experiment [2], the target named is Aldehyde dehydrogenase, mitochondrial (Homo sapiens) (UniProt P05091). The experiment can be described thus: qHTS for Inhibitors of the Aldehyde Dehydrogenase Family (ALDH2) Primary screen (AID 2061308).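 Further: plate controls were vehicle for no effect and reference inhibitor for full effect; nearly all actives have a fitted effect of over 55% in size.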
Experiment [3] addresses Retinaldehyde dehydrogenase 3 (Homo sapiens) (UniProt P47895). Description: qHTS for Inhibitors of the Aldehyde Dehydrogenase Family (ALDH1A3) Primary screen (AID 2061315). Further: potency means the concentration at half of the fitted maximal effect.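 On activity change, negative = inhibition: plate controls were DMSO vehicle for no effect and reference inhibitor for full effect.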

Molecules are shown by their SMILES. Records with an inconclusive call do not appear. A number with no mark means an inactive call. The source made the active and inactive calls. The call rests on the fitted dose curve; in most records, active means well fitted curve in the direction sought with a large enough effect; inconclusive means small, poorly fitted or top-dose-only effect, or another doubt; inactive means no such curve, though single readings can be large; an effect the other way counts as inactive or inconclusive.

Sequence of Cellular tumor antigen p53 (Homo sapiens) (P04637 whole entry, looked up): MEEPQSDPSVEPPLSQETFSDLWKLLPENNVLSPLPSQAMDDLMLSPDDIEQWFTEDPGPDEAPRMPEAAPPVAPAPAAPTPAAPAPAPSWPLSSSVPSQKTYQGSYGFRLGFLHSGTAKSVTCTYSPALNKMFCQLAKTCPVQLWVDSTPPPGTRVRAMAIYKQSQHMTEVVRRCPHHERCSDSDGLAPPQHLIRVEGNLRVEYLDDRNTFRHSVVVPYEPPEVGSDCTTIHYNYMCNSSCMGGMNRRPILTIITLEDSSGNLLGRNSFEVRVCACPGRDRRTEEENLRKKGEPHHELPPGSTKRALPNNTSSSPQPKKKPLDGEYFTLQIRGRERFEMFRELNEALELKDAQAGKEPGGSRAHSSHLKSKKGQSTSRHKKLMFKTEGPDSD

As for `COc1ccc(C(=O)CC(=O)O)c2c1C=CC(C)(C)O2`, the activation in experiment [1] is 23.2%. For the same compound, the Potency entry in experiment [2] and in experiment [3] was “inactive” each time.
Turning to `O=C1NC(=Nc2ccccc2F)S/C1=C\c1ccc(C(=O)O)cc1`, the activation in experiment [1] is 0.333%. For the same compound, the Potency entry in experiment [2] and in experiment [3] was “inactive” in each case.
Regarding `COc1cc2c(cc1O)CC[C@H]1[C@@H]2CC[C@]2(C)[C@H](O)CC[C@@H]12`, the Potency in experiment [1] is 1.51 µM (active); in experiment [3], 17.8 µM (active). For the same compound, in experiment [2], the Potency result was “inactive”.
On to `COc1cc(/C=C/c2ccccc2)c(C(=O)O)c(O)c1CC=C(C)C`, for which the activation in experiment [1] was -9.82%. Moreover, the Potency result in experiment [2] and in experiment [3] was “inactive” throughout.
`CC(=O)N1c2ccccc2C2(O)CC3C(=O)NC(CC(C)C)C(=O)N3C12` (centres undefined): the activation in experiment [1] is -32.8%. Besides, the Potency result in experiment [2] and in experiment [3] was “inactive” each time.
Consider `C=C(C)C(=O)O[C@H]1C[C@@](C)(OC(C)=O)[C@@]2(O)CC[C@@](C)(O)[C@H](OC(C)=O)[C@@]23OC(=O)C(COC)=C13`, for which, in experiment [1], the activation is -9.16%. The Potency result in experiment [2] and in experiment [3] was “inactive” each time.
Regarding `COc1cc2c(c(OC)c1CC=C(C)C)C[C@H](c1ccc(O)cc1O)CO2`, the activation in experiment [1] was 12.5%. Further, the Potency entry in experiment [2] and in experiment [3] was “inactive” in each case.
Take `C=CC(C)(O)CC/C=C(/C)C(=O)OC1C(OC2OCC(OC3OC(CO)C(O)C(O)C3O)C(OC3OCC(O)C(OC4OC(C)C(O)C(O)C4O)C3O)C2O)COC(OC(=O)C23CCC(C)(C)CC2C2=CCC4C5(C)CCC(OC6OC(CO)C(OC7OC(CO)C(O)C(OC8OCC(O)C(O)C8O)C7O)C(O)C6O)C(C)(C)C5CCC4(C)C2(C)CC3O)C1O` (centres undefined): the activation in experiment [1] is -12.2%. Further, the activity change, negative = inhibition is 0.572% [at 11.2 µM] in experiment [2] and 8.04% [at 11.2 µM] in experiment [3].
Turning to `CC(=O)OC[C@]12[C@H](OC(C)=O)C(=O)[C@@H]3[C@@H](O)[C@@]14O[C@@]3(C)COC(=O)c1cccnc1[C@@H](C)[C@H](C)C(=O)O[C@@H]([C@H](O)[C@@H]2OC(C)=O)[C@]4(C)O`, the activation in experiment [1] is -8.04%. Also, the Potency entry in experiment [2] and in experiment [3] was “inactive” in each case.
As to `Cc1ccc(F)cc1C(=O)Nc1ccc(C(=O)N2Cc3cccn3Cc3ccccc32)c(Cl)c1`, the activation in experiment [1] was 1.67%. Moreover, the Potency result in experiment [2] and in experiment [3] was “inactive” throughout.
As for `COc1cc(C(CO)CO[C@@H]2O[C@H](CO)[C@@H](O)[C@H](O)[C@H]2O)ccc1O` (some centres undefined), in experiment [1], the activation was -11.5%. Moreover, the Potency result in experiment [2] and in experiment [3] was “inactive” each time.
With `COc1cc(CO)ccc1O[C@@H]1O[C@H](CO)[C@@H](O)[C@H](O)[C@H]1O`, the activation in experiment [1] is -7.14%. In addition, the Potency result in experiment [2] and in experiment [3] was “inactive” throughout.
For the compound `C#Cc1cnc2[nH]c(=O)n(C(CC)CC)c2n1`, the activation in experiment [1] is -4.77%. Moreover, the Potency entry in experiment [2] and in experiment [3] was “inactive” each time.
Consider `C=C1C[C@]23C[C@H]1CC[C@H]2[C@]1(C)CCC[C@@]2(CO)C(=O)O[C@H]([C@H]21)[C@@H]3O`, for which the activation in experiment [1] is -6.11%. The Potency result in experiment [2] and in experiment [3] was “inactive” each time.
With `Cc1nc2sc(C(=O)NCc3ccncc3)c(N)c2c(C)c1Cl`, the activation in experiment [1] was 11%. In addition, the Potency result in experiment [2] and in experiment [3] was “inactive” throughout.
As for `COc1c(CCC(=O)O)cccc1O[C@@H]1O[C@H](CO)[C@@H](O)[C@H](O)[C@H]1O`, the activation in experiment [1] was -4.58%. Besides, the Potency result in experiment [2] and in experiment [3] was “inactive” throughout.
Turning to `C[C@@H]1O[C@@H](O[C@H]2[C@H](OC(=O)[C@]34CCC(C)(C)C[C@H]3C3=CCC5[C@@]6(C)C[C@H](O)[C@H](O[C@@H]7O[C@H](CO[C@@H]8OC[C@H](O)[C@H](O)[C@H]8O)[C@@H](O)[C@H](O)[C@H]7O)C(C)(C)C6CC[C@@]5(C)[C@]3(C)C[C@H]4O)OC[C@@H](O)[C@@H]2O)[C@H](O)[C@H](O[C@@H]2OC[C@](O)(CO)[C@H]2O)[C@H]1O[C@@H]1OC[C@H](O)[C@H](O[C@@H]2OC[C@@H](O)[C@H](O)[C@H]2O)[C@H]1O` (some centres undefined), the activation in experiment [1] is 8.93%. Also, the results for the activity change, negative = inhibition in experiment [2] and in experiment [3] were -4.16% [at 11.2 µM] and 0.994% [at 11.2 µM], respectively.
Regarding `CN(CC1(C)CCCO1)S(=O)(=O)c1ccc(Cl)c(S(N)(=O)=O)c1` (centres undefined), in experiment [1], the activation was -1.69%. The Potency result in experiment [2] and in experiment [3] was “inactive” throughout.
On to `COc1cc(C/C(=C/NC(C)=O)N(CC(=O)Cc2ccccc2)C(C)=O)cc2c1OCO2`, for which, in experiment [1], the activation is -26%. Besides, the Potency result in experiment [2] and in experiment [3] was “inactive” each time.
Turning to `CO[C@H]1[C@@H](O)[C@H](O[C@H]2CC[C@@]3(C)C(CCC4C3CC[C@]35COC6(COC(=O)C6)C3CCC45O)C2)O[C@@H](C)[C@@H]1OC1OC(CO)C(OC2OC(CO)C(O)C(O)C2O)C(O)C1O` (some centres undefined), the activation in experiment [1] is 6.87%. Moreover, the Potency result in experiment [2] and in experiment [3] was “inactive” throughout.
As to `COC(=O)C1=COC(O[C@@H]2O[C@H](CO)[C@@H](O)[C@H](O)[C@H]2O)[C@H]2[C@@H]1[C@H](OC(=O)CCc1ccc(O)cc1)C[C@]2(C)O` (some centres undefined), in experiment [1], the activation was 21.4%. For the same compound, the Potency result in experiment [2] and in experiment [3] was “inactive” throughout.
Consider `CCOP(=O)(Cc1ccc(C(=O)Nc2ccc(Br)cc2C#N)cc1)OCC`, for which the activation in experiment [1] was 2.33%. In addition, the Potency entry in experiment [2] and in experiment [3] was “inactive” each time.
With `C=C(CO)C(=O)O[C@H]1C[C@@]23O[C@@H]2CC/C(=C/[C@H]2OC(=O)C(=C)[C@H]12)CO[C@H]3O`, the activation in experiment [1] was 26.8%. Moreover, the Potency result in experiment [2] and in experiment [3] was “inactive” in each case.

Source of the values: PubChem BioAssay (NCATS).
